# TWEAK-Fn14 inh: TWEAK-Fn14 signaling inhibition; TWEAK-stimulated Fn14 reporter cells, luciferase luminescence, 8 h; inhibition, % at 10 µM; 360,000 compounds, 2% hits; AID 1159606; in the data active = inhibition above about 50%
# LGR2 antag: Drosophila LGR2 receptor signaling inhibition. HEK293 LGR2, CRE-luciferase, bursicon-stimulated, 4 h. inhibition, % at 9.99 µM. 380,000 compounds, 0.35% hits;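 active = drop in luminescence signal, shown as inhibition above about 50% in the replicate tests, limit read from the data, passing the limit was not always enough; inconclusive = probably only some replicates passing the limit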;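 also: agonist challenge used bursicon conditioned medium at about half maximal strength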
# TROY NFkB inh: blocks TROY-dependent signaling in reporter cells. Q293 LMP1-TROYcd NF-kB luciferase reporter, 4 h. inhibition, % at 10 µM. 360,000 compounds, 0.98% hits;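 active = compounds whose plate-normalised and pattern-corrected inhibition of the luciferase reporter signal at the single screening dose is 50% or more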
# HSP90 inh: blocks HSP90-mediated luciferase refolding in reticulocyte lysate; inhibition, % at 5.6 µM; Rabbit reticulocyte lysate, luciferase refolding luminescence, 3 h; 290,000 compounds, 0.91% hits;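 active = inhibition above the screen-wide mean plus 3 SD, computed separately per campaign, cut at about 16% in these data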;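 also: 0% = DMSO wells and 100% = 60 µM geldanamycin wells; inhibitors lower the luminescence because luciferase stays unfolded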
# Active calls of the source: *; u = inconclusive; x = no result given. An excerpt weighted towards active compounds, which were near 2.2% of everything screened.
SMILES,TWEAK-Fn14 inh,LGR2 antag,TROY NFkB inh,HSP90 inh
Cc1ccc(NC(=O)CSc2nn(-c3ccccc3)c(=S)s2)cc1S(=O)(=O)N(C)C,79*,23,49,2
Cc1ccc(N(CC(=O)NCCc2ccc(F)cc2)S(=O)(=O)c2ccc(Cl)c([N+](=O)[O-])c2)c(C)c1,53*,18,22,5
CCOC(=O)/C=C/C(=O)Nc1ccc(Oc2ccccc2)cc1,71*,102*,8,-4
Cc1ccc(C)c(N2CCN(C(=O)Nc3ccc4c(c3)N(C)C(=O)CS4)CC2)c1,52*,-1,40,-1
CN(C)c1ccc(N=Nc2nccs2)cc1,79*,86*,38,x
CN1CCN(C(=O)C[C@@H]2CC[C@H]3[C@@H](COC[C@H](O)CN3C(=O)Nc3ccc4c(c3)OCO4)O2)CC1,x,16,x,x
COc1cc(C(=O)O/N=C(\N)c2ccc([N+](=O)[O-])cc2)cc(OC)c1OC,-32,0,-9,1
CS(=O)(=O)N1CCCCN2[C@H](C1)[C@@H](c1ccc(-c3cccc(C#N)c3)cc1)[C@@H]2CO,x,-9,x,x
CCC(C)N(CC(=O)Nc1cccc(C)c1C)C(=O)CCl (stereo not drawn),60*,x,8,6
CC(=O)c1ccc(-n2c(CCC(=O)O)ccc2-c2cccs2)cc1,61*,-64,57*,4
CC(C)NC(=O)N(C)C[C@@H]1Oc2cc(C#CC3CC3)ccc2S(=O)(=O)N([C@@H](C)CO)C[C@H]1C,x,7,x,x
O=C(NC1Cc2ccccc2C1)[C@@H]1[C@@H](CO)[C@@H]2Cn3c(ccc(C4=CCCCC4)c3=O)[C@@H]2N1CC1CC1,x,-13,x,x
CCn1c(SCC(=O)Nc2nc3ccc(C)cc3s2)nc2c(c1=O)SC(C)C2 (stereo not drawn),93*,x,19,1
O=C1c2cccc(NCCNCCO)c2C(=O)c2cccc(NCCNCCO)c21,17,92*,-6,x
Cc1[nH]c(=O)[nH]c(=O)c1NC(=O)CSc1ncccc1-c1nc2ccccc2[nH]1,44,-19,54*,6
C[C@H](CO)N1C[C@H](C)[C@H](CN(C)C)Oc2ccc(NC(=O)CCCCCC(=O)Nc3ccccc3N)cc2CC1=O,x,-8,x,x
O=C(Nc1ccc(N2CCCCC2)cc1)c1ccccc1,21,x,18,28*
Cc1c(/C=C/C(=O)c2ccccc2)cnn1C,-2,x,-62,1
CCOc1ccc(NC(=O)NNC(=O)c2cc3ccccc3cc2O)cc1,55*,-1,52*,-1
COc1cc2nc(NC(=O)c3ccco3)sc(=O)c2cc1OC,71*,19,-5,-3
CN(C)S(=O)(=O)c1cccc(NC(=O)c2ccc(COc3ccccc3)cc2)c1,90*,8,58*,3
Cc1ccc(-c2nc(-c3ccncc3)no2)cc1,40,-63,-26,9
Cc1cccc(S(=O)(=O)c2c(N)n(/N=C/c3ccccc3)c3nc4ccccc4nc23)c1,16,x,-12,0
O=S(=O)(NCC[C@H]1CC[C@H](NS(=O)(=O)c2cccc(Cl)c2)[C@@H](CO)O1)c1cccc(F)c1,x,-12,x,x
Cn1c(=O)c(/C=C/c2ccccc2)nc2ccccc21,-6,-17,-46,1
SMILES,TWEAK-Fn14 inh,LGR2 antag,TROY NFkB inh,HSP90 inh
N#Cc1ccc(-c2ccc(OCC(O)Cn3nnc4ccccc43)cc2)cc1 (stereo not drawn),37,x,52*,0
O=C(C[C@@H]1C[C@H]2c3cc(NC(=O)c4ccc5c(c4)OCO5)ccc3O[C@H]2[C@H](CO)O1)NC1CCCCC1,x,-1,x,x
COC(=O)c1ccc(/C=C/c2nc3ccccc3c(=O)[nH]2)cc1,34,-50,-3,8
Cc1ccc(OCC(=O)N2CCN(c3nnc(-c4ccc(C)cc4)c4ccccc34)CC2)cc1,51*,x,59*,3
C[C@@H]1CN([C@@H](C)CO)C(=O)c2cc(C#CC3CC3)cnc2O[C@H]1CN(C)C(=O)C1CCCCC1,x,1,x,x
COc1ccc(N=Cc2ccc[nH]2)cc1,87*,x,63*,1
O=C(c1cccs1)c1ccccc1Cc1cccs1,92*,-20,-24,x
O=C(/C=C/c1cccc(Cl)c1)c1ccc([N+](=O)[O-])o1,101*,86*,76*,x
CCCc1ccc(C(C)NC(=S)NCc2ccc(F)cc2)cc1 (stereo not drawn),24,10,56*,0
C/C=C(\C)C(=O)OC1[C@H](OC(C)=O)C2(CO)C(CC1(C)C)C1=CCC3C4(C)CCC(O[C@@H]5O[C@H](C(=O)O)[C@@H](O[C@@H]6O[C@H](CO)[C@@H](O)[C@H](O)[C@H]6O)[C@H](O)[C@H]5O[C@H]5O[C@H](CO)[C@@H](O)[C@H](O)[C@H]5O)[C@](C)(CO)C4CCC3(C)[C@]1(C)C[C@H]2O (stereo partly drawn),15,x,87*,x
O=C(NCc1ccc2c(c1)OCO2)c1cccc(F)c1,82*,x,x,5

# Bioassay records as filed in PubChem.
